Screening data (PubChem)
A selection: hits, their analogues and other compounds. The true share with any hit is near 3.1%.
EP2 modulator: EP2 receptor (human) modulation; AID 940; hit rate 0.83% among 260,000; EP2-expressing cells, cAMP HTRF FRET, PGE2 co-stimulation; induction, % at 25 µM; P43116;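 active = compounds whose cAMP rise, as percent of the full-agonist control response, exceeds 60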;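 note: rat C6 glioma line stably carrying human EP2 under a CMV promoter; the protocol text gives 20 µM as final concentration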
Target sequence (P43116 whole entry, looked up): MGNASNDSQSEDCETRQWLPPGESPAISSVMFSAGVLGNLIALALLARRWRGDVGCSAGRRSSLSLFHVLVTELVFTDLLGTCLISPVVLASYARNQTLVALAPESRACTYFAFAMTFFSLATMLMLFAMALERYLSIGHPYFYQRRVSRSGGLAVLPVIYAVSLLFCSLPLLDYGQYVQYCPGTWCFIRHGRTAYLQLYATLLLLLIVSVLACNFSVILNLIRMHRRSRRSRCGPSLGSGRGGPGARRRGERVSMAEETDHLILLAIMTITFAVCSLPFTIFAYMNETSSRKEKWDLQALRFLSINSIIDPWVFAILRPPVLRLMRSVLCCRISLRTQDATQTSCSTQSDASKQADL
KCC2 mod: KCC2 (human) Cl- transport modulation; Q9H2X9; B-score of Tl+ flux slope (higher = more flux/activation; lower = inhibition) at 10 µM; hit rate 2.2% among 190,000; AID 1456; KCC2 cells, thallium flux FluoZin-2 fluorescence;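 active = thallium flux slope and its plate-corrected score both differing from the plate sample mean at a set confidence after two filtering rounds, in either direction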;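 note: slope of fluorescence scaled to starting intensity during 10 to 20 s after thallium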
S1P3 antagonist: blocks the human S1P3 receptor. CHO S1P3 NFAT-BLA reporter, FRET fluorescence, antagonist mode. inhibition, % at 4.98 µM. hit rate 0.27% among 170,000;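 active = inhibition above the plate cutoff, the mean inhibition of test wells on that plate plus 3 SD, cut at about 28% in these data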;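 note: cells challenged with S1P at its EC80 of 0.8 µM; blue over green emission ratio from cleaved BLA substrate after 4 h stimulation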
PGE2 EP2 inh: blocks the human prostaglandin E2 receptor EP2 | inhibition, % at 25 µM | P43116 | C6 glioma cells expressing human EP2, cAMP TR-FRET; cells stimulated with saturating PGE2 | hit rate 0.52% among 260,000;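 active = percent inhibition above 40 after rounding to a whole number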;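 note: rat C6 glioma host cells with rolipram phosphodiesterase inhibitor present; the protocol text gives 20 µM as final concentration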
EP2 cAMP induct: EP2 receptor cAMP induction, counter-screens negative | shares compounds with EP2 modulator | C6 glioma EP2 cells, cAMP HTRF induction; plus low (about EC15) PGE2 agonist | calls only at 20 µM (by protocol) | hit rate 47% among 1,300;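 active = cAMP induction above 50% in the main assay while under 30% in all four parallel counter assays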;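 note: rat C6 glioma cells stably expressing human EP2 receptor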
A number is an active result; i = inactive; nt = no result given; + = active, no number.

SMILES	EP2 modulator	KCC2 mod	S1P3 antagonist	PGE2 EP2 inh	EP2 cAMP induct
CCCC(=O)O[C@H]1C[C@@H](C)N(C(=O)c2ccccc2)c2ccc(C)cc21	76.2	i	nt	i	i
Cc1ccc2c(c1)-c1nc3ccccc3cc1C2=NC1CCCCC1	69.9	i	i	i	i
Cc1nn(CC(=O)Nc2ccccc2N2CCOCC2)c(=O)n2cccc12	i	nt	nt	nt	nt
N#Cc1sc2nc(C3CC3)cc(-c3ccc(Cl)cc3)c2c1N	75.7	i	i	i	i
CC(C)C(=O)Nc1ccc(NC(=O)C(C)(C)C)cn1	i	nt	nt	i	nt
CCN(CC)CCNc1nc2c(c(=O)[nH]c(=O)n2C)n1C(C)c1ccccc1 (configuration not stated)	i	nt	nt	i	nt
S=c1[nH]nc(-c2ccccc2Cl)n1Cc1ccccc1	i	i	i	i	nt
CC(C)c1ccc(C2C(C#N)=C(N)C(C#N)(C#N)C3=CCN(C)CC32)cc1 (configuration not stated)	i	nt	nt	i	nt
CCOc1ccc(C2C(C(=O)c3ccco3)=C(O)C(=O)N2CCCn2ccnc2)cc1 (configuration not stated)	i	i	i	i	nt
CCC(c1nnnn1C1CCCCC1)N(Cc1ccc(C)cc1)Cc1cc2c(C)ccc(C)c2[nH]c1=O (configuration not stated)	i	nt	nt	i	nt
CCc1nn(CC(=O)N2CCCC(C)C2)c(=O)c2cc3sc(C)cc3n12 (configuration not stated)	i	nt	nt	nt	nt
Cc1ccccc1NC1=C(C(=O)c2ccccc2)N(C)S(=O)(=O)c2ccccc21	78.3	nt	nt	i	+
Cn1c(=O)c2cc(S(=O)(=O)N3CCOCC3)ccc2n(C)c1=O	i	i	i	i	nt
O=c1c2ccccc2c(=O)n(Cc2ccccc2)n1Cc1ccccc1	66	i	i	i	+
CCOC(=O)CSc1ncnc2c1sc1nc(N3CCOCC3)c3c(c12)CCCC3	75	i	nt	i	+
Cc1ccc(CN(CCCn2ccnc2)Cc2cnc(N(C)C)nc2)o1	i	nt	nt	i	nt
O=C(CN1C(=O)c2cccc3cccc1c23)Nc1ccccc1F	i	nt	nt	i	nt
Cc1[nH]nc2c1C(c1ccc(-c3cccc(Cl)c3)o1)C(C#N)=C(N)O2 (configuration not stated)	i	nt	nt	i	nt
CCn1c(C(=O)OC)cc2c1ccn2-c1ccc(F)cc1	i	i	i	i	nt
Cc1ccc(C(=O)C2=C(O)C(=O)N(CCCn3ccnc3)C2c2ccc(OC(C)C)cc2)o1 (configuration not stated)	65	nt	i	i	i
Cc1sc2nc(C3CC3)n3c(=O)n(CCN4CCCC4)nc3c2c1C	i	nt	nt	nt	nt
CCCNC(=S)N(Cc1cc2c(C)ccc(C)c2[nH]c1=O)C1CCCCC1	i	nt	nt	i	nt
O=C(O)CSc1cc(-c2ccccc2)nc2ccccc12	66.9	nt	nt	i	i
CCc1sc(NC(=O)c2cnc(SC)nc2)nc1-c1ccc(F)cc1	i	nt	nt	i	nt
CC1CCCCN1c1nc2c(c(=O)[nH]1)CCN(Cc1ccccc1F)C2 (configuration not stated)	i	nt	nt	nt	nt
SMILES	EP2 modulator	KCC2 mod	S1P3 antagonist	PGE2 EP2 inh	EP2 cAMP induct
c1ccc(Cc2nnc(Sc3ccccc3)c3ccccc23)cc1	69	nt	nt	i	i
O=c1[nH]cnc2scc(-c3ccccc3)c12	i	i	nt	i	nt
Nc1ccc(O)c2c1C(=O)c1ccccc1C2=O	i	i	i	i	nt
COc1ccccc1C1(O)CCN(CCNC(=O)c2ccccc2F)CC1	i	nt	nt	i	nt
CCNc1nc2c(c(=O)[nH]c(=O)n2C)n1CC(O)COc1ccccc1C (configuration not stated)	i	nt	nt	i	nt
Cc1ccc(C(=O)O)cc1NC(=S)NC(=O)c1ccc([N+](=O)[O-])cc1Cl	i	i	i	i	nt
O=C1c2ccccc2NC(c2ccc(-c3cccc([N+](=O)[O-])c3)o2)N1O (configuration not stated)	i	i	i	i	nt
CC(=O)c1ccc(NC(=O)CSc2nc3c(c(=O)n(C)c(=O)n3C)n2C(C)C)cc1	i	nt	nt	i	nt
CC1CC2=C(C(=O)O1)C(c1ccccc1)Nc1ccccc1N2 (configuration not stated)	i	i	i	i	nt
COc1ccc(C2=NN(C(=O)c3cccs3)C(c3ccccc3O)C2)cc1 (configuration not stated)	71	i	i	i	+
Cc1cccc(N=N/C(=C\O)C(=O)c2ccc(Br)cc2)c1	96.8	i	i	i	+
CCCSc1ncnc2c1oc1ccccc12	66	i	i	i	i
Nc1ccc(N2CCN(c3cccc(Cl)c3)CC2)cc1	i	i	i	i	nt
CSc1nnc(-c2cc3c(s2)-c2ccccc2CC3)o1	76	i	nt	i	+
C=CCSc1nc(N(CC)CC)c2sccc2n1	66.7	i	nt	i	i
COC(=O)c1sc2nc(N3CCCCC3)c3c(c2c1N)CCCC3	74	i	nt	i	i
O=C(Nc1ccc(N2CCOCC2)c(Cl)c1)c1cccs1	i	nt	nt	i	nt
NC(=O)CSc1nc(-c2ccccc2)nc2c1CCCC2	i	i	i	i	nt
CCN(Cc1ccccc1)Cc1nc(CCc2ccccc2)no1	i	i	i	i	nt
COc1ccc(S(=O)(=O)N2CCCC(C(=O)Nc3ccc(C(C)C)cc3)C2)cc1 (configuration not stated)	i	nt	nt	i	nt
Cc1cc2ccc(C)c(C)c2nc1SCC#N	66.1	nt	i	i	+
COCc1cc(C)nc(SCC(=O)Nc2cccc(Cl)c2)c1C#N	i	nt	nt	i	nt
COC(=O)c1c(NC(=O)Cc2cccs2)sc2c1CCCC2	i	i	i	i	i
O=C(O)c1csc(N/N=C/c2ccc(Br)cc2)n1	72.8	i	i	i	i
COc1ccc(C(=O)/C(=C/O)N=Nc2ccc(F)cc2)cc1	69.0	i	i	i	+
SMILES	EP2 modulator	KCC2 mod	S1P3 antagonist	PGE2 EP2 inh	EP2 cAMP induct
COc1ccc2c(c1)OC1(CCN(C(=O)C3CCCC3)CC1)CC2O (configuration not stated)	i	nt	nt	i	nt
CCOC(=O)c1c(C2COc3ccccc3O2)csc1N (configuration not stated)	70	i	i	i	+
O=C(Nc1cc(S(=O)(=O)Nc2ccc(Cl)cc2)ccc1N1CCCCC1)c1ccc(F)cc1Cl	76	i	i	i	+
CCOC(=O)C1=C(N)OC2=C(C(=O)CC(C)(C)C2)C1c1ccc(CC)s1 (configuration not stated)	73	i	i	i	+
Cc1ccn2c(Nc3ccccc3C)c(-c3ccccn3)nc2c1	66	i	i	i	i
CCOC(=O)c1c(-c2ccccc2)csc1NC(=O)CCC(=O)NCc1ccco1	i	nt	nt	i	nt
Cc1ccc(NC(=O)CCN2CCC(C)CC2)cc1C	i	nt	nt	i	nt
CC(C)c1nc(Cl)c(C#N)c2c1CSC(C)(C)C2	73	i	i	i	+
CC1CCCN(c2nc3c(c(=O)[nH]2)CN(Cc2ccc(F)cc2)CC3)C1 (configuration not stated)	i	nt	nt	i	nt
CCOC(=O)c1oc2ccccc2c1NC(=O)c1ccccc1OC	78.9	nt	i	i	+
